In all, about 52,000 compounds went through this assay and about 4,300 (8.3%) were called active. Cut-off read from the data, not from the text of the source: active = survival mostly below about 52% (no sharp cut-off); inactive = mostly above about 56%. This excerpt belongs to a sample that is enriched for actives.

This assay concerns DeltatarO mutant. In words: growth inhibition of S. aureus wild type versus tarO mutant, primary screen, teichoic acid synthesis inhibitors, RN4220, OD600 (AID 463173). The settings on record: OD600, 18 h, hits give low values, screened at 18.75 µg/mL (by protocol).
Take `O=C(NCCc1ccncc1)Nc1c[nH]c2ccccc2c1=O`: the survival is 89% (inactive).
In the case of `CN1CCSc2ccc(C(=O)NCc3ccccc3F)cc21`, the survival was 134% (inactive).
With `Cc1ccc2oc(-c3ccc(Cl)cc3)c(O)c(=O)c2c1`, the survival was 72% (inactive).
Regarding `CCCNC(=O)c1cnc2c(-c3ccc(OCC)c(OCC)c3)c(C)nn2c1-c1ccccc1`, the survival is 92% (inactive).
In the case of `COC(=O)c1c(NC(=O)c2cc(=O)c3ccc(C)c(C)c3o2)sc2c1CCCC2`, the survival was 84% (inactive).
Then `Cc1c(Cl)cccc1Nc1nc(N)nc(CSc2nc3ccccc3s2)n1`, with 24% (active); and `O=C(Nc1nnc(S(=O)(=O)N2CCCCCC2)s1)c1ccccc1Cl`, with 38% (active).
The result for `CCN(CC)c1ccc(-n2nc3cc(C)c(NC(C)=O)cc3n2)cc1` reads 92% (inactive); that for `Cc1oc(-c2ccc(Cl)cc2)nc1CN1CCCC(C(=O)NCCc2ccc(Cl)cc2)C1` (stereo not drawn), 54% (inactive).
On to `COc1cc(NC(=O)C(NS(=O)(=O)c2ccc3c(c2)CCCC(=O)N3)C(C)C)cc(OC)c1` (stereo not drawn), for which the survival is 71% (inactive).
For the molecule `Oc1ccc(Nc2nc(-c3ccc(Cl)cc3)nc3ccccc23)cc1`, the survival is 3% (active).
Then `CCOC(=O)c1nc(Nc2cccc(C)c2)c2ccccc2n1`, with 75% (inactive); and `Cc1cccc(N2CCN(C(=O)Cn3nc(C)n4cccc4c3=O)CC2C)c1` (stereo not drawn), with 90% (inactive).
In the case of `CCc1ccc(NC(=O)C(NS(=O)(=O)c2cccs2)C(C)C)cc1` (stereo not drawn), the survival was 55% (active).
As to `CC(C)Oc1ccc(CNS(=O)(=O)c2csc(C(N)=O)c2)cc1`, the survival is 101% (inactive).
Turning to `Clc1ccc(CSc2nncn3c2cc2occc23)cc1`, the survival was 47% (inactive).
Regarding `Cc1ccc(NC(=O)Cn2c(=O)n(-c3ccccc3)c(=O)c3ccc(C(=O)NCc4ccc5c(c4)OCO5)cc32)cc1`, the survival is 114% (inactive).
Regarding `N#Cc1ccc(-c2cccs2)nc1SCc1c(F)cccc1Cl`, the survival was 36% (active).
Consider `O=C(/C=C/c1ccccc1)Nc1ccc2c(c1)OCCO2`, for which the survival is 76% (inactive).
In the case of `COCCc1nn2c(=O)cc(COC(=O)COc3ccccc3C)nc2s1`, the survival is 73% (inactive).
`COc1ccc(-c2csc3ncnc(Nc4ccc(OC)cc4OC)c23)cc1`: the survival is 64% (inactive).
Turning to `COc1cccc(CNC(=O)CSc2nc(=O)[nH]c3c2CCC3)c1`, the survival was 80% (inactive).
Then `O=C(c1cccs1)N(Cc1nc2sc3c(c2c(=O)[nH]1)CCCC3)C1CCCC1`, with 45% (active); and `CCC(=O)N1CCc2cc(Br)cc(S(=O)(=O)CCC(=O)N(C)c3cccc(C)c3)c21`, with 62% (inactive); and `Cc1ccc(C(=O)N2C(C)CCCC2C)c(Cl)c1` (stereo not drawn), with 70% (inactive).
Turning to `Cc1cc(F)ccc1NC1(c2ccccc2)C(=O)c2ccccc2C1=O`, the survival was 79% (inactive).
Then `COc1ccc(Cl)cc1NC(=O)CSc1nc(-c2cccs2)cc(C(F)(F)F)n1`, with 35% (active).
In the case of `CCOc1cccc2sc(N(Cc3cccnc3)C(=O)c3ccco3)nc12`, the survival was 77% (inactive).
For `Cc1ccc(OC(C)C(=O)N2CCN(CCc3ccncc3)CC2)cc1C` (stereo not drawn), the survival is 52% (inactive).
With `CC(=O)c1cccc(NC(=O)[C@H](Cc2ccccc2)N2Cc3ccccc3C2=O)c1`, the survival was 67% (inactive).
Then `O=C(NCc1ccccc1)C(=O)NCC(c1ccco1)S(=O)(=O)c1cccs1` (stereo not drawn), with 96% (inactive); and `Cc1c(NC(=O)c2cc(-c3ccccc3O)on2)c(=O)n(-c2ccccc2)n1C`, with 51% (active).
Regarding `CCC(=O)N1c2ccccc2CC1C(=O)NCCc1ccc(C)cc1` (stereo not drawn), the survival is 75% (inactive).
Regarding `Cc1cc(C)c(C(=O)Nc2ccccc2)c(SCC(=O)Nc2ccc(Br)cc2C)n1`, the survival was 38% (active).
`O=S(=O)(c1ccc(Cl)cc1)c1nc(-c2ccco2)oc1SCc1ccccc1F`: the survival is 62% (inactive).
Turning to `Fc1ccc(-c2noc3ncnc(NC4CCCCC4)c23)cc1`, the survival was 67% (inactive).
The result for `COC(=O)c1cc2sc(C)cc2n1Cc1ccccc1` reads 95% (inactive).
Turning to `Cc1c(Cl)cccc1Nc1nn2c(=O)c3ccc(C(=O)NCCc4ccccc4)cc3nc2s1`, the survival is 98% (inactive).
Regarding `COC(=O)COc1ccc(C2C(C(=O)OC)=C(C)NC3=C2C(=O)c2ccccc23)cc1OC` (stereo not drawn), the survival is 29% (active).
For the molecule `COc1ccc(Cl)cc1NC(=O)c1cc2nc(-c3ccc(C)cc3)cc(C(F)(F)F)n2n1`, the survival was 78% (inactive).
On to `COc1ccc(NC(=O)CSc2nc(-c3ccco3)cc(C(F)(F)F)n2)cc1OC`, for which the survival is 63% (inactive).
With `COc1ccc(CCNC(=O)c2ccc(Cn3c(=O)c4ccccc4n(Cc4cccc(F)c4)c3=O)cc2)cc1OC`, the survival is 78% (inactive).
Turning to `CCOC(=O)c1cccc(NC(=O)CCc2c(C)nc3cc(-c4ccc(Cl)cc4)nn3c2C)c1`, the survival was 35% (active).
The result for `Cc1ccc(CN(C(=O)c2ccc(OCC(C)C)cc2)c2ccccn2)o1` reads 104% (inactive).
Regarding `COc1ccc(F)cc1S(=O)(=O)NCCc1sc2nc(-c3ccc(F)cc3)nn2c1C`, the survival is 90% (inactive).
With `Cc1cccc(OC(C)C(=O)N2CCC(c3nc4ccccc4o3)CC2)c1C` (stereo not drawn), the survival is 75% (inactive).
As for `CCCOc1ccc(C2C(=O)N(C3CCCCC3)CC(=O)N2C2CCCCC2)cc1OC` (stereo not drawn), the survival was 91% (inactive).
In the case of `CCc1nn(CC(=O)N2CCN(c3cccc(OC)c3)CC2)c(=O)c2cc3occc3n12`, the survival was 91% (inactive).
Turning to `Cc1ccc(SCc2nc(-c3ccc(C(=O)NCc4ccccc4Cl)cc3)oc2C)cc1`, the survival is 84% (inactive).
As to `CCn1c(=O)c2cc(C(=O)N(C)c3cc(Cl)c(OC)cc3OC)sc2c2ccccc21`, the survival was 80% (inactive).
The result for `CCOc1ccccc1NC(=O)c1c(NC(=O)c2ccccc2C)sc2c1CCC(C)C2` (stereo not drawn) reads 65% (inactive); that for `O=C(C1=C(N2CCCCC2)c2ccccc2S(=O)(=O)N1)c1ccccc1`, 94% (inactive); that for `COCCN1Cc2cccc(C(=O)Nc3ccc(C(=O)OC)cc3)c2C1=O`, 82% (inactive).
As for `CC(C)COc1ccc(C(=O)Nc2cc(-c3ccccc3)no2)cc1`, the survival was 85% (inactive).
Turning to `CCN(c1ccccc1)S(=O)(=O)c1nnc(NC(=O)c2ccccc2)s1`, the survival was 38% (active).
Then `Cc1cccc(N2C(=O)C(CC(=O)Nc3cccc(F)c3)N(CCc3ccncc3)C2=O)c1` (stereo not drawn), with 75% (inactive); and `Cc1cccc2sc(N(Cc3cccnc3)C(=O)CCS(=O)(=O)c3ccccc3)nc12`, with 89% (inactive); and `Cc1c(Cl)cccc1-n1ncc(C(=O)N2CCN(c3ncccn3)CC2)c1C1CCN(C(=O)OC(C)(C)C)CC1`, with 102% (inactive).
`CSc1cccc(-n2nnc(-c3nsc(NC(=O)c4cccs4)n3)c2C)c1`: the survival was 73% (inactive).
As to `CCNC(=O)C1CCCN(c2ncnc3onc(C)c23)C1` (stereo not drawn), the survival was 101% (inactive).
For `COc1ccccc1C(=O)Nc1nc(-c2ccccc2)ns1`, the survival was 45% (active).
`O=C1C2=C(Nc3ccccc3SC2c2ccc(Cl)c(Cl)c2)c2ccccc21` (stereo not drawn): the survival is 22% (active).
For the molecule `NC1CCN(C(=O)NC2CCCCC2)CC1`, the survival is 89% (inactive).
As for `CCOC(=O)C1=C(SCC)c2cc3c(n2C1=O)CCCC3`, the survival is 83% (inactive).
Regarding `CCOC(=O)c1c(S(=O)(=O)NCC(=O)NCc2ccccc2Cl)c(C)n(C)c1C`, the survival was 97% (inactive).
As to `CCc1ccc(OCC(=O)Nc2ccc3c(c2)c2ccccc2n3CC)cc1`, the survival is 51% (inactive).
In the case of `Cc1cccc(NC(=O)C2CCCN(S(=O)(=O)c3ccc4c(c3)CCCC(=O)N4)C2)c1` (stereo not drawn), the survival was 95% (inactive).
Then `CCc1ccc(CNC(=O)CSc2cc(=O)n(C)c3ccc(Cl)cc23)cc1`, with 31% (active).
As to `Cc1cccc(C(=O)N2CCc3cc(CNC(=O)CSc4ccccc4)ccc32)c1`, the survival was 77% (inactive).
Then `CCc1ccc(NC(=O)C2CCN(c3nn4c(=O)cc(C)nc4s3)CC2)cc1`, with 101% (inactive); and `COc1ccc(CCNC(=O)CCc2c(C)nc3c(c(C)nn3-c3ccc(C)c(C)c3)c2C)cc1OC`, with 57% (inactive).
In the case of `O=C(Cn1c(=O)n(-c2ccc(Cl)cc2)c(=O)c2c3c(sc21)CCCCC3)Nc1cccc(Cl)c1`, the survival was 84% (inactive).
Take `COc1ccc(CCNC(=O)Cn2cc(C(=O)c3ccccc3)c(=O)c3ccc(C)nc32)cc1OC`: the survival is 124% (inactive).
Then `N#Cc1ccc(-c2cccs2)nc1SCc1ccc(Br)cc1`, with 74% (inactive).
Then `COCCCNC(=O)Nc1cc(C(=O)NCc2ccc(OC)cc2)ccc1N1CCCC1`, with 67% (inactive); and `Cc1cc(C)c2nc(C)cc(Nc3cccc(C(=O)O)c3)c2c1`, with 70% (inactive).
In the case of `Cc1oc(-c2ccccc2Cl)nc1CS(=O)CC(=O)N1CCN(c2cccc(C(F)(F)F)c2)CC1` (stereo not drawn), the survival is 131% (inactive).
Turning to `CCOc1ccccc1NC(=O)c1ccc2c(Cl)c3c(nc2c1)CCCC3`, the survival is 35% (active).
With `COc1ccc(-c2nc3n(n2)C(c2ccc(OC)cc2)C(C(=O)Nc2cccnc2)=C(C)N3)cc1` (stereo not drawn), the survival was 89% (inactive).
`CC(C)c1ccc(Nc2ncnc3onc(-c4ccc(F)cc4)c23)cc1`: the survival was 80% (inactive).
For `COc1nc(N2CCCCCC2)nc(N2CCCCCC2)n1`, the survival was 66% (inactive).
Regarding `CCN(CC)S(=O)(=O)c1nnc(NC(=O)COc2cccc(C)c2)s1`, the survival was 94% (inactive).
On to `C=CCC(NCc1ccco1)c1ccccc1` (stereo not drawn), for which the survival was 69% (inactive).
Then `CC(C)c1ccc(NC(=O)CCS(=O)(=O)c2ccc(Br)s2)cc1`, with 114% (inactive); and `Oc1ccccc1Nc1nc(-c2ccccc2)c2cc(Cl)ccc2n1`, with 71% (inactive).
The result for `CCOC(=O)c1sc(N2C(=O)c3oc4ccccc4c(=O)c3C2c2ccc(C(C)(C)C)cc2)nc1C` (stereo not drawn) reads 51% (active); that for `COc1cc2c(cc1NC(=O)COc1ccc(Cl)cc1Br)oc1ccccc12`, 51% (inactive).
In the case of `Cc1cccc(NC(=O)CSc2nc3c(oc4ccccc43)c(=O)n2C(C)C)c1`, the survival was 63% (inactive).
